Reference: PubChem BioAssay AID560 (The Scripps Research Institute Molecular Screening Center, 2006)
About 980 (1.5%) of roughly 65,000 compounds were called active.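 Rule for the calls: active = activation above the mean of all tested compounds plus 3 SD (cut at about 49% in these data); inactive = the rest.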 The full list was thinned out, with actives kept by preference.

Molecular target: Nuclear receptor ROR-alpha (Homo sapiens) (UniProt P35398)
Test: RORA ligand-binding domain transcriptional activation – cell-based, luminescence, primary screen (AID 560);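 note: 0% = DMSO-treated RORA cells and 100% = added signal equal to DMSO minus mock-transfected cells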
Conditions: CHO-K1 Gal4-RORA LBD luciferase reporter, at 10 µM, active compounds read high, percent increase over mock-subtracted basal signal

Nuclear receptor ROR-alpha (Homo sapiens), sequence (P35398 whole entry, looked up, the tested form may be a part): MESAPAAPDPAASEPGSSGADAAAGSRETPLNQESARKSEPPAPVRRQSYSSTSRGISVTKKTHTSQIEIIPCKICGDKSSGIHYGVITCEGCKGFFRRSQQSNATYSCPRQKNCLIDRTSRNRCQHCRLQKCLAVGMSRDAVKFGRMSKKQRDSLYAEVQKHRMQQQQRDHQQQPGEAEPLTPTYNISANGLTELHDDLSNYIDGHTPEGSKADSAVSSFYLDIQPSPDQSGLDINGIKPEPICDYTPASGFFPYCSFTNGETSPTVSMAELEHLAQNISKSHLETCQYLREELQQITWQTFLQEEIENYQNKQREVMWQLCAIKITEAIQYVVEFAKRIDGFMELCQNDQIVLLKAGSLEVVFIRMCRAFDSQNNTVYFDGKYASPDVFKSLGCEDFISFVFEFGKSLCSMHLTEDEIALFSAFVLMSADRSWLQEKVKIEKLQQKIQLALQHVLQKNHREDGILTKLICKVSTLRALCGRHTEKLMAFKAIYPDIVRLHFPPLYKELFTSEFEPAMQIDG

Row | SMILES | activation
1 | CCN(CC)C(=O)CSc1nnc(-c2cnccn2)n1-c1ccc(C)cc1 | 12% (inactive)
2 | CC(=O)Nc1ccc(NS(=O)(=O)c2cc(C)sc2C)cc1 | -3% (inactive)
3 | COC(=O)Cc1cc(=O)n(-c2nc3ccccc3s2)[nH]1 | -10.3% (inactive)
4 | COc1ccc(C2C(C(=O)Nc3ccccc3OC)=C(C)Nc3nnnn32)c(OC)c1 (stereo not drawn) | 7.2% (inactive)
5 | CCOC(=O)c1c(C)c(C(=O)NCCc2ccc(S(N)(=O)=O)cc2)c(C)n1CC | 17.3% (inactive)
6 | COc1cccc(CNC(=O)C2CCN(S(=O)(=O)c3cccc4cccnc34)CC2)c1 | -6.7% (inactive)
7 | Cn1c(=O)n(C)c2cc(C(=O)Nc3ccc4c(c3)OCO4)ccc21 | 19.1% (inactive)
8 | O=C(CS(=O)(=O)Cc1ccccc1)NCC1CCCO1 (stereo not drawn) | 11.4% (inactive)
9 | Cc1ccc(-c2noc(CN3CCN(Cc4ccccc4)CC3)n2)cc1 | -1.1% (inactive)
10 | CC(=O)Oc1ccc(C(=O)Nc2nccs2)cc1 | 61% (active)
11 | CC(=O)N1CCN(c2ccc(NCc3ccc(C(C)C)cc3)cc2)CC1 | -17.3% (inactive)
12 | COc1cccc(OCC(=O)Nc2ccccc2C(N)=O)c1 | 1.9% (inactive)
13 | CN(c1ccc(C(=O)NCCC2=CCCCC2)cc1)S(C)(=O)=O | 63% (active)
14 | Cc1cc(Cl)c(S(=O)(=O)NCCC(=O)O)cc1OCC(N)=O | -22.1% (inactive)
15 | O=C(NCCCN1CCCCCC1)c1ccc(N2CCCC2=O)cc1 | -16.9% (inactive)
16 | Cc1cc(C(=O)OCC(=O)NCc2ccco2)c(C)n1-c1ccccc1 | 61.4% (active)
17 | CCOc1ccccc1NC(=O)Nc1cc(OC)ccc1OC | -19.1% (inactive)
18 | O=C(Nc1cccc(Cl)c1)OCc1ccccn1 | 69.9% (active)
19 | COC(=O)c1cc(C(=O)OC)cc(N2C(=O)CC(N3CCN(c4ccccc4)CC3)C2=O)c1 (stereo not drawn) | 15.5% (inactive)
20 | Cn1c(CNC(=O)C(C)(C)C)nc2ccccc21 | 13.9% (inactive)
21 | C#CC(C)(C)NC(=O)CSc1nc2c(c(=O)n(C)c(=O)n2C)n1CCCC | 5% (inactive)
22 | O=C(CSCc1cccs1)N1CCCC1 | 22.9% (inactive)
23 | O=C1C(C=NCC2CCCO2)=C(O)c2ccccc21 (stereo not drawn) | 48.7% (active)
24 | CC(=O)c1nc(N2C(=O)C3CC=C(C)CC3C2=O)sc1C (stereo not drawn) | 1.8% (inactive)
25 | CCN1C(=O)/C(=C2/Sc3ccccc3N2CCCS(=O)(=O)O)SC1=S | -2.8% (inactive)
26 | O=C(Nc1ccc(-c2nnc(-c3ccccc3)o2)cc1)C1CCCO1 (stereo not drawn) | 32.9% (inactive)

Row | SMILES | activation
27 | CCCn1c(=O)c(-c2ccccc2)c(O)c2ccccc21 | 5.6% (inactive)
28 | O=C(Nc1ccc(-c2nnc(-c3ccccc3)o2)cc1)c1ccc(Br)o1 | 9.1% (inactive)
29 | CC(C)c1nc2oc3c(N4CCN(C)CC4)ncnc3c2c2c1CCC2 | 13.9% (inactive)
30 | COc1ccc(N2C(=O)C3CCCN3C2c2cccc(OC)c2)cc1 (stereo not drawn) | -2.9% (inactive)
31 | COc1ccc(CCNC(=O)CN2CCC(n3nnc4cc(F)ccc43)CC2)cc1OC | -11.2% (inactive)
32 | O=C(c1cc(-c2ccccc2O)on1)N1CCCC1 | 18.2% (inactive)
33 | Cn1c(SCC(=O)OC2CCCCC2)nnc1-c1ccc(S(=O)(=O)N2CCCC2)cc1 | -7.4% (inactive)
34 | N#C/C(=C1\CCCN1)c1nc(-c2ccccc2)cs1 | 6.4% (inactive)
35 | Cc1cc(NC(=O)c2cc(-c3cccs3)on2)nn1Cc1ccc(Cl)cc1 | 27.5% (inactive)
36 | O=C(Nc1ccccc1F)c1cc(S(=O)(=O)N2CCCCC2)cs1 | 0.6% (inactive)
37 | O=C(C1CCCO1)N1CCC(c2nc3ccccc3[nH]2)CC1 (stereo not drawn) | -13.4% (inactive)
38 | Cc1noc(C)c1C(=O)Nc1ccccn1 | -8.4% (inactive)
39 | COC(=O)c1cccc(NC(=O)CN2CCC(NC(=O)c3cc(OC)c(OC)c(OC)c3)CC2)c1 | 17.2% (inactive)
40 | COc1ccccc1N1CCN(C(=O)c2cc(-c3ccc(Br)cc3)on2)CC1 | -2.4% (inactive)
41 | COc1ccc(CC(=O)Nc2ccc(-c3nnc(-c4ccccc4)o3)cc2)cc1 | 8.7% (inactive)
42 | COc1cc(N=Cc2c(O)[nH]c3ccccc23)cc(OC)c1OC | -15.8% (inactive)
43 | Cc1cccc(NC(=O)COc2ccccc2C)n1 | -18.4% (inactive)
44 | COc1ccc(C(=O)Nc2nncs2)c(OC)c1 | 62.9% (active)
45 | Cc1cccc(NC(=O)c2ccc3ccccc3n2)n1 | 83% (active)
46 | CN(C)c1ccc(CNC23CN4CN(CN(C4)C2)C3)cc1 | -19.1% (inactive)
47 | O=c1[nH][nH]c(=O)c2cc(N3CCCC3)ccc12 | 1.1% (inactive)
48 | Cc1ccnc(NC(=O)c2ccc(NC(=O)c3ccco3)cc2)c1 | 29.2% (inactive)
49 | O=C(Cc1nn[nH]n1)NCCC1=CCCCC1 | -13.7% (inactive)
50 | O=C(Nc1cccc(-c2nnc(-c3ccccc3)o2)c1)C1CCCO1 (stereo not drawn) | 61.1% (active)
51 | O=C(COc1ccccc1)N1CCc2ccccc2C1 | 18.5% (inactive)
52 | CC(=NCC1CCCO1)c1c(O)[nH]c(=O)[nH]c1=O (stereo not drawn) | 2.9% (inactive)

Row | SMILES | activation
53 | O=S(=O)(c1cccs1)N1CCc2ccccc2C1 | -7.5% (inactive)
54 | CC(C)(C)c1ccc(C(=O)CSc2ncn[nH]2)cc1 | 54.2% (active)
55 | COc1ccc(-c2nc(-c3ccccc3)no2)c(OC)c1 | -78.4% (inactive)
56 | CCn1c(SCCC(C)C)nnc1-c1c[nH]c2ccccc12 | 8.7% (inactive)
57 | O=C(c1cccs1)N1CCN(C(=O)N2CCOCC2)CC1 | 8.8% (inactive)
58 | COc1cc(OC)c(C(=O)Nc2ccc(N(C)C)cc2)cc1OC | 58.1% (active)
59 | CCN1C(=O)/C(=C\N2CCN(c3ccccc3)CC2)SC1=S | -18% (inactive)
60 | CC(Cc1cccs1)NC(=O)NC1CCCCC1 (stereo not drawn) | 31.7% (inactive)
61 | C=C(C)CSc1nc(N)c2c3c(sc2n1)CCC3 | 56.2% (active)
62 | CCOC(=O)c1nc(-c2ccc3c(c2)OCO3)[nH]c1C | 66.7% (active)
63 | Clc1ccc(Nc2nc(-c3cccs3)cs2)nc1 | 41.7% (inactive)
64 | CC(=O)Nc1cccc(NC(=O)c2c(-c3ccccc3)noc2C)c1 | -6.7% (inactive)
65 | COc1ccc(OC)c2c1sc(=NC(=O)CN1C(=O)CCC1=O)n2C | -2.8% (inactive)
66 | O=C(CSc1nnc(-c2cccs2)n1-c1ccccc1)NCc1ccco1 | 11.1% (inactive)
67 | Cc1ccc(CN2C(=O)CCC2C(=O)NCCCN2CCCCC2C)cc1 (stereo not drawn) | 13.7% (inactive)
68 | COc1ccc(N2CCN(C(=O)CSc3ncnc4c3cnn4-c3ccc(OC)cc3)CC2)cc1 | -12.8% (inactive)
69 | CC(C)NS(=O)(=O)c1ccc(NC(=O)c2cccnc2)cc1 | 25.4% (inactive)
70 | COc1ccc(Nc2oc(-c3ccccc3Cl)nc2C#N)cc1 | 98.6% (active)
71 | COCc1nnc(NC(=O)CS(=O)(=O)Cc2ccccc2)s1 | -0.8% (inactive)
72 | O=C(NCc1ccccn1)Nc1ccc(F)cc1 | 28.4% (inactive)
73 | CC1CCc2sc3nc(N4CCN(CCO)CC4)n4ncnc4c3c2C1 (stereo not drawn) | 12.3% (inactive)
74 | C=CCn1c(=S)[nH]c2nc3c(cc2c1=O)COC(C)(C)C3 | -9.2% (inactive)
75 | Cc1cc2nc(-c3ccc(NC(=O)c4cccnc4)cc3)oc2cc1C | 71.6% (active)
76 | O=C(CN1C(=O)COc2ccccc21)NCCN1CCc2ccccc2C1 | 20.9% (inactive)
77 | OCCCN1c2ccccc2Nc2nnc(-c3ccccc3)cc21 | 56.8% (active)
78 | CCn1cc(C(=O)NCC2CCCO2)c(=O)c2cc(S(=O)(=O)N3CCCCC3)ccc21 (stereo not drawn) | -5.2% (inactive)
